D1 ag – activates the human D1 dopamine receptor; P21728; activation, % at 2 µM; AID 504660; HEK293 T-REx D1 cells, calcium flux, agonist mode; 360,000 compounds, 1% hits; further: 0% is about no effect
Target sequence (P21728 whole entry, looked up): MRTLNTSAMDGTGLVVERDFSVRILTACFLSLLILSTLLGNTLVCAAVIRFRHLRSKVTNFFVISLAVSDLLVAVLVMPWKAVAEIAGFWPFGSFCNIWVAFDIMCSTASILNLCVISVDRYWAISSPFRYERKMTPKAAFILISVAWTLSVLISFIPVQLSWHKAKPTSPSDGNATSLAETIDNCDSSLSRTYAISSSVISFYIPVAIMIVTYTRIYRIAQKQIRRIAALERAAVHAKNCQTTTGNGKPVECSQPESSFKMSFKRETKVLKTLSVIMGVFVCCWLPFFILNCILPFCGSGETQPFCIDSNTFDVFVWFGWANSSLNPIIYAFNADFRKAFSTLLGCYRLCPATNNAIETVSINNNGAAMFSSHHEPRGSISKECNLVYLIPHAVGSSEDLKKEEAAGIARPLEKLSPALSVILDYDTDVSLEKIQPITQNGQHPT
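Tetracycline-induced HEK293 TREx D1 cells, force-coupled to calcium signalling, were dye-loaded with a no-wash calcium kit. Compound was pin-added after a 10 s baseline. Fluorescence was read kinetically at 1 cycle/s for 180 s, with calcium rises flagged as agonism.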
GRP78 ERSR act – ER stress response induction in glioma. Potency, µM, for inactives: at the top dose activation, actives largely listed as activators. 420,000 compounds, 0.02% hits. U87-MG GRP78 promoter luciferase reporter, 16 h; active means well fitted activation curve with a large enough effect; inconclusive means small, poorly fitted or top-dose-only effect; inactive means no such curve, though single readings can be large or run the other way; further: potency means the concentration at half of the fitted maximal effect; series mostly up to about 76 µM; % of control where 0% means no effect; nearly all actives have a fitted effect of over 35% in size
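Stably transfected U87-MG human glioma cells carrying a GRP78-based luminescent sensor were seeded at 1000 cells/well, pin-dosed with compounds and incubated 16 h. Luciferase reagent was then added, and end-point luminescence was read after 10 min at room temperature.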
D1 antag – blocks dopamine activation of the human D1 receptor; P21728; HEK293 TREx D1 cells, calcium flux, dopamine EC80; stronger effect = lower value; activity change, negative = inhibition, % at 10 µM; 360,000 compounds, 3.2% hits; AID 504652; in the data active means activity change below about -30%; further: on the % scale 0 is the no-effect control and ±100 the full control effect
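After overnight tetracycline induction at 30 C, force-coupled D1 HEK293 cells took up a no-wash calcium dye at room temperature. Compounds were added and monitored 180 s, and the response to EC80 dopamine was then recorded.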
TRHR PAM – allosterically enhances the human TRH receptor; AID 493056; P34981; TRHR cells, fluo-8 calcium fluorescence, EC20 TRH enhancement; enhancement, % at 2 µM; 360,000 compounds, 0.66% hits; in the data active means enhancement above about 30%; further: 0% is about no effect
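TRHR-expressing cells loaded with fluo-8 calcium dye were read kinetically (ex 480/em 530) during compound addition, then stimulated with an EC20 of TRH (10 nM final). Enhancement of the Gq-mediated intracellular calcium response was scored.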
D1 PAM – potentiators of human D1 dopamine receptor. HEK293 TREx D1 cells, calcium flux, dopamine EC20 potentiation. potentiation, % at 10 µM. 360,000 compounds, 0.036% hits; in the data active means potentiation above about 30%; further: 0% is about no effect
TRHR agonist – TRH receptor (human) agonism; P34981; TRHR cells, calcium flux fluo-8, FDSS agonist mode; activation, % at 2 µM; 360,000 compounds, 0.18% hits; AID 493084; further: 0% is about no effect
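Read-out: compound-evoked intracellular calcium rise in TRHR cells, fluo-8 dye, kinetic FDSS fluorescence at 1 s/cycle following a 10-cycle baseline. Cells cultured overnight before dye loading (30 min–1.5 h, RT).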
* = called active by the depositor; u = inconclusive; x = no result shown; ! = a repeat was not active. An excerpt weighted towards active compounds, which were near 4% of everything screened. Unless noted, no stated cut-off is given here; in the data, active means activation above about 30%; inactive means the rest.

SMILES	D1 ag	GRP78 ERSR act	D1 antag	TRHR PAM	D1 PAM	TRHR agonist
COc1ccccc1CNC(=O)CN1C(=O)NC2(CCCc3ccccc32)C1=O (stereo not given)	2	-5%	-38*	-6	-11	0
CCCc1cc(C(=O)Nc2ccc(C(=O)c3ccc(C)cc3)cc2)n(C)n1	6	-5%	-35*	2	-14	1
COc1ccc(Cn2cc(S(=O)(=O)c3ccc(Cl)cc3)c(=O)c3cc4c(cc32)OCO4)cc1	0	-2%	-42*	17	0	0
C[C@H](NC(=O)COc1ccc(Cl)cc1)C(=O)N1CCC2(CC1)NCCc1[nH]cnc12	0	2%	-8	6	0	1
O=C(NCc1ccc2c(c1)CCN2C(=O)c1ccccc1)Nc1cccc(C(F)(F)F)c1	2	-6%	-43*	-5	-3	0
Cc1onc(-c2ccccc2)c1C(=O)NCCN1Cc2ccccc2OC(c2ccsc2)C1 (stereo not given)	x	-4%	x	x	x	x
CCOC(=O)c1c(C)[nH]c(C=Nc2ccc(OC)cc2)c1O	0	1%	5	-2	-1	0
COc1ccc(OC)c(CNC(=O)CCCn2ccc3cc(S(=O)(=O)N4CCCC4)ccc32)c1	4	-5%	-33*!	-3	-1	0
C=CCc1ccccc1OCC(O)CN1CCOCC1 (stereo not given)	x	-3%	x	x	x	x
CCCOC(=O)C1=C(C)CS[C@@H]2[C@H](NC(=O)COc3ccccc3)C(=O)N12	x	-1%	x	x	x	x
O=C(NCCCN1CCN(c2ccc(F)cc2)CC1)Nc1ccccc1Cl	43*	1%	-67*	2	0	-1
O=C(Cc1ccc2c(c1)OCCO2)N1CCN(S(=O)(=O)c2cccs2)CC1	15	-1%	-35*	-3	-12	0
CCCn1c(=O)c(C(=O)NNC(=O)c2ccc(Cl)cc2Cl)c(O)c2ccccc21	41*	-10%	-13	-1	-6	4
Cc1cc(C(=O)N2CCCC(N3CCN(c4cccc(C(F)(F)F)c4)CC3)C2)no1 (stereo not given)	0	-4%	4	8	-8	-2
O=C(CSc1nnc(-c2ccncc2)n1-c1ccccc1)NCC1CCCO1 (stereo not given)	3	-3%	-51*	-6	-8	0
CC(C)(C)c1cc(O)c(C(C)(C)C)cc1O	x	40µM*!	x	x	x	x
O=S1(=O)C2CC3CCC2(CN1Cc1ccccc1)O3 (stereo not given)	x	-2%	x	x	x	x
CCN1CCN(C(=O)CS(=O)(=O)Cc2nc(-c3ccccc3C)oc2C)CC1	7	-6%	-27	-1	-4	0
COC(=O)C(NS(N)(=O)=O)C(C)C (stereo not given)	x	1%	x	x	x	x
Cc1ccc(C)c2c1NC(C(=O)O)C1CC=CC21 (stereo not given)	x	-5%	x	x	x	x
COc1ccc(C(CNC(=O)c2nn(-c3ccccc3)c(=O)c3ccccc23)N2CCOCC2)cc1 (stereo not given)	5	1%	-4	32*	-8	0
S=C(NCCN(C1CCCCC1)C1CCCC1)Nc1cccc(Cl)c1	31*	-4%	11	2	-4	3
COc1ccc(S(=O)(=O)N(CC(=O)NCCSc2ccccc2)c2ccc(C)cc2)cc1	32*	-2%	3	-3	-2	3
COc1ccc(CNC(=O)CSc2nccn(-c3ccc(F)c(F)c3)c2=O)cc1	2	-2%	-12	18	5	0
Cc1ccc(N(CC(=O)Nc2cccc(Cl)c2)S(=O)(=O)c2cccs2)cc1	19	-3%	-17	-4	-1	5
CC(C)CN1CCC(Oc2cccc(C(=O)NCCc3ccccc3)c2)CC1	6	-1%	-38*	-1	-3	1
COC(=O)c1ccccc1NC(=O)COc1ccccc1C(=O)Nc1ccccc1	x	-2%	x	x	x	x
COC(=O)c1ccc(-c2nc(CN3CCCN(C(=O)c4ccco4)CC3)c(C)o2)cc1	2	-1%	-4	0	-4	0
CCOC(=O)C1CCC(CN(Cc2c(Cl)cccc2Cl)S(=O)(=O)c2ccc(F)cc2)CC1 (stereo not given)	9	-3%	-38*	4	-1	2
Cc1nc(CC(=O)Nc2nc(-c3ccccc3)cs2)cs1	2	7%	-10	7	9	-1
